From PubChem BioAssay AID651965 (National Center for Advancing Translational Sciences (NCATS), 2013)
Out of some 340,000 compounds screened, about 6,400 (1.9%) were called active. Entries that show only a call come without a potency. Not shown: some 4% with an inconclusive outcome. This is one part of a sample in which actives are shown more often than they occur. Calls come from the whole dose curve; as a rule, active = well fitted falling curve with a large enough effect; inconclusive = small, poorly fitted or top-dose-only effect; inactive = no such curve, though single readings can be large or run the other way.

These compounds were tested against ATP-dependent Clp protease proteolytic subunit (Bacillus subtilis (strain 168)) (UniProt P80244) (assay: qHTS Assay for Activators of ClpP). Details: purified B. subtilis ClpP, FRET peptide cleavage, 20 min; series mostly up to 57.5 µM.
Chain of ATP-dependent Clp protease proteolytic subunit (Bacillus subtilis (strain 168)) (P80244 whole entry, looked up): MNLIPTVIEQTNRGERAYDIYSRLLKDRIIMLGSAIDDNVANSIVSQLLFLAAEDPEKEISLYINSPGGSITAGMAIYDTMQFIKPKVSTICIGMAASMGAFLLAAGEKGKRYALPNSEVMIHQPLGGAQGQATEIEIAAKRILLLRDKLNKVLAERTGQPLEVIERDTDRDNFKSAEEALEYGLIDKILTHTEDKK
From the text: The Clp protease proteolytic subunit (ClpP) is the core unit of the Clp complex belonging to the peptidase family S14 that hydrolyzes protein into small peptides in the presence of ATP and magnesium. It is ubiquitously expressed and is the major protease in bacteria. […] Unlike common antibiotics that simply interfere with the essential enzyme activity, ADEP binding activates the ClpP core in the absence of the regulatory Clp-ATPases leading to uncontrolled proteolysis and eventually cell death. Activators binding to the docking site on ClpP can also block formation of the ClpXP and ClpA/C-P holoenzyme complexes interfering with the normal biological functions of ClpP and thus have the potential to become new anti-microbials.
To identify activators of ClpP, a FRET based quenching reversal assay was developed using a purified B. subtilis ClpP and a decapeptide substrate (FRET-FV). The FRET-FV is tagged with a fluorescent molecule amino benzoic acid (donor) at the N-terminus and a nitrotyrosine quencher (acceptor) at the C-terminus. FRET-FV cleaves upon activation of ClpP with ADEP treatement and reverses the quenching effect of the nitrotyrosine causing an increase in fluorescence emission signal at 430nm. This assay was used to screen the Molecular Libraries Small Molecule Repository (MLSMR).
NIH Molecular Libraries Probe Production Centers Network [MLPCN]
NIH Chemical Genomics Center [NCGC]
Assay Submitter (PI): Michael Maurizi, National Cancer Institute
Two and a half microL/well of purified enzyme solution (final concentrations 10 microg/mL B. subtilis ClpP in 100 mM Tris/HCl pH8, 100 mM KCl, 0.05% low protease BSA, 2.5% glycerol, 0.01% Tween-20 buffer) was dispensed into 1536-well assay plates (Greiner, black solid, medium-binding plates) with Aurora Discovery BioRAPTR Flying Reagent Dispenser (FRD, Beckton-Dickenson). Compound solution (23 nL) was transferred to the assay plate using Kalypsys pin tool equipped with a 1536-pin tool. […] FRET signals at time 0 and after 20 min room temperature incubation were obtained using the PerkinElmer Envision plate reader with 320nm excitation and 430nm emission filters. Delta FRET value (Time 20 - Time 0) was calculated and normalized to the delta FRET value of positive control ADEP (5.8 microM final concentration) and negative control DMSO and no enzyme wells.
Note: the source files actives as falling curves though it sought activators and does not explain the sign; nearly all actives have a fitted effect of over 65% in size.

Row | SMILES | Potency
1 | c1cc2c(cc1C1OCC3C(c4ccc5c(c4)OCO5)OCC13)OCO2 (configuration not stated) | inactive
2 | COC(=O)C1=C(c2ccccc2)C[C@@H]2CC[C@H]1N2C(=O)NCc1ccco1 | inactive
3 | O=C(NCC1=C(c2ccc3ccccc3c2)C[C@@H]2CC[C@H]1N2Cc1ccco1)c1cccs1 | inactive
4 | S=C(NCCc1ccccc1)N1Cc2cc(N3CCOCC3)ccc2-n2nncc2C1 | inactive
5 | CCOC(=O)c1c(N)n(CCN2CCOCC2)c2nc3ccccc3nc12 | 25.1 µM (active)
6 | CCn1cc(CN2CCCC(C(=O)c3cccc(C(F)(F)F)c3)C2)cn1 (configuration not stated) | inactive
7 | COc1ccc(C2C=C(C)Oc3c2c(=O)oc2ccccc32)cc1OC (configuration not stated) | inactive
8 | O=c1[nH]c2ccccc2n1C1CCN(C(c2ccnc3ccccc23)c2nnnn2Cc2ccccc2)CC1 (configuration not stated) | inactive
9 | O=c1c2ccccc2[nH]c(=S)n1-c1cccc(Cl)c1 | inactive
10 | Cc1cc(OCc2cc(C(=O)O)oc2C)c2c3c(c(=O)oc2c1)CCCC3 | 28.2 µM (active)
11 | CCN1CCN(C(=O)Cc2coc3cc(C)cc(C)c23)CC1 | inactive
12 | Cc1ncoc1C(=O)NCC1=C(c2cccc3ccccc23)C[C@@H]2CC[C@H]1N2Cc1ccco1 | inactive
13 | O=C(c1cc(-c2ccncc2)nc2ccccc12)N1CCC2(CC1)OCCO2 | 28.2 µM (active)
14 | O=C(c1cc2nc(-c3ccccc3)cc(-c3ccccc3)n2n1)N1CCC2(CC1)OCCO2 | 35.5 µM (active)
15 | CCOC(=O)c1c(-c2ccccc2)oc2ccc(OC(=O)N(C)C)cc12 | 3.16 µM (active)
16 | COc1cccc(C(c2nnnn2-c2ccc3c(c2)OCCO3)N2CCC3(CC2)C(=O)NCN3c2ccccc2)c1OC (configuration not stated) | inactive
17 | COC(=O)COc1cc(C)cc2oc(=O)c3c(c12)CCCC3 | inactive
18 | CCOC(=O)c1c(N)n(Cc2ccccc2)c2nc3ccccc3nc12 | 28.2 µM (active)
19 | CCOc1ccc(CNC(=O)c2cccc(Nc3nc4ccccc4n4nnnc34)c2)cc1OC | inactive
20 | CC(=O)NCC1=C(c2ccc3ccccc3c2)C[C@@H]2CC[C@H]1N2Cc1ccco1 | inactive
21 | CCOC(=O)c1cccc(C2=C(CNC(=O)c3ccncc3)[C@H]3CC[C@@H](C2)N3Cc2ccccc2)c1 | inactive
22 | O=C(Nc1ccc(Cl)cc1C(=O)c1ccccc1)c1cc(Cl)cc(Cl)c1 | inactive
23 | CN1CCN(C(=S)SCC(=O)Nc2ccc(Cl)cc2C(=O)c2ccccc2)CC1 | inactive
24 | O=C(O)/C=C/c1ccc2c(c1)OCO2 | inactive
25 | O=c1[nH]c2ccccc2n1C1CCN(C(c2ccccc2)c2nnnn2Cc2ccccc2)CC1 (configuration not stated) | inactive
26 | CSCCC(c1nnnn1C(C)(C)C)N1CCC(n2c(=O)[nH]c3ccccc32)CC1 (configuration not stated) | inactive
27 | CC/C(=N\NC(=O)c1ccccc1O)c1c(O)n(Cc2ccccc2)c(=O)[nH]c1=O | inactive
